In all, about 5,500 compounds went through this assay and about 2,000 (36%) were called active. Roughly 18% stayed inconclusive and do not appear here. No stated cut-off is given here; in the data, active means normalized growth mostly below about 0.91 (no sharp cut-off); inconclusive means no clear call, values can overlap the other calls; inactive means mostly above about 0.92. The list shows a part of the results.
Experiment: chemical genetic growth profiling, strain panel (AID 1159580);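 further: tested at 20 µM; growth read once vehicle control cultures reached saturation at 30 °C; 1 = growth at the plate median or of vehicle wells; lower values mean less growth of the strain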
Settings: S. cerevisiae deletion strains, growth OD

Measured: normalized growth

CCCn1c(=O)c2c(ncn2C)n(CCC)c1=O
active: locus YAL040C, strain CLN3, hits give low values 1.13 [resistant]
inactive: locus YAL013W, strain DEP1, hits give low values 0.983 | locus YCL061C, strain MRC1 (second series), hits give low values 1 | locus YDR150W, strain NUM1, hits give low values 1.02 | locus YDR363W, strain ESC2, hits give low values 0.964 | locus YER002W, strain NOP16, hits give low values 0.999 | locus YGR078C, strain PAC10, hits give low values 0.986 | locus YNL128W, strain TEP1, hits give low values 0.992 | locus YNL175C, strain NOP13, hits give low values 1 | locus YNL197C, strain WHI3, hits give low values 1 | locus YNL224C, strain SQS1, hits give low values 0.988 | locus YNL322C, strain KRE1, hits give low values 0.994 | locus YOR083W, strain WHI5 (second series), hits give low values 0.981 | locus YPL241C, strain CIN2, hits give low values 1.01

— PubChem BioAssay AID1159580 (chemical genetic matrix, 2015)
